Assay outcomes deposited in PubChem by National Center for Advancing Translational Sciences (NCATS).
Most compounds without a hit are left out; they make up all but 10% or so of the library.
GPT2 inhibitor = blocks human glutamate pyruvate transaminase 2; Q8TD30; Recombinant GPT2, coupled pyruvate oxidase/HRP Amplex Red fluorescence; Potency, µM (series often up to 57.7 µM), for the others: top-dose activity change, negative = inhibition, actives largely listed as inhibitors; 0.25% of 100,000 active; AID 1671188; further: nearly all actives have a fitted effect of over 60% in size
Target sequence (Q8TD30 whole entry, looked up): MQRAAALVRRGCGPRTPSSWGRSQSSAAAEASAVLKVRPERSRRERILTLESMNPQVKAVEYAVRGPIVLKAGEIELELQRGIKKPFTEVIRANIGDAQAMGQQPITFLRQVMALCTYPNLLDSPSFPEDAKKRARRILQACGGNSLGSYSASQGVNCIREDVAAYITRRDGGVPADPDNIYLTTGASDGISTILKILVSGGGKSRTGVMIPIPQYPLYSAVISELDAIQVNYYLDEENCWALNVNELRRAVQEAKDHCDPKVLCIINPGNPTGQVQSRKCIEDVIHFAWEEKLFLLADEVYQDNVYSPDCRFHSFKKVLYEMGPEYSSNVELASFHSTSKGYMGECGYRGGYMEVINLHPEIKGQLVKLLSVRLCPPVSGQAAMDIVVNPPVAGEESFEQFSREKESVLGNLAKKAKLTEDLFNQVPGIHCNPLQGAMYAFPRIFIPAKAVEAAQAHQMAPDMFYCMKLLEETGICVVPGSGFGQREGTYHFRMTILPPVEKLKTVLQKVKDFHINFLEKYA
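Inhibition is scored from Amplex Red fluorescence generated when pyruvate oxidase and HRP act on pyruvate released by GPT2. Reactions contain 10ng/uL enzyme, 250uM a-KG and 2mM L-alanine and run 30 min at room temperature.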
NPR1 antag = human Npr1 receptor antagonism; P16066; HEK293 hNpr1 GloSensor cGMP, ANP-stimulated luminescence; Potency, µM (doses to about 46.3 µM), inactives show at the highest dose activity change, negative = inhibition, most hits filed as inhibitors; 1.6% of 76,000 active; AID 1347048; calls by dose curve; further: nearly all actives have a fitted effect of over 60% in size
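Compound pre-incubated 30 min at room temperature on GloSensor-loaded HEK293 cells stably carrying hNpr1 and the pGS-40F cGMP biosensor. Stimulation uses hNppA at 0.1 nM final; luminescence is taken at baseline and 20 min post-agonist.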
FLuc inh = inhibitors of firefly (Photinus pyralis) luciferase | purified P. pyralis luciferase, luminescence, biochemical | Potency, µM (series often up to 115 µM), actives largely listed as inhibitors | 2.5% of 76,000 active | AID 1347043; further: nearly all actives have a fitted effect of over 65% in size
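FLuc 10nM, D-luciferin 10uM, ATP 10uM, Mg acetate 10mM, Tris acetate pH 7.5, Tween/BSA; cpd qHTS; enzyme added last; CCD luminescence.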
3T3 cytotox = cytotoxic compounds in NIH 3T3 cells | NIH 3T3 viability, CellTiter-Glo ATP luminescence, 48-72 h | Potency, µM (top dose mostly 96.7 µM), without a hit: at the highest dose activity change, negative = cytotoxicity, most hits filed as inhibitors | 4.3% of 94,000 active | AID 1345082; further: nearly all actives have a fitted effect of over 55% in size
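Cells were seeded at 400 per well, treated with pin-transferred compound, and kept 48 or 72 hr at 37 °C before CellTiter-Glo addition and luminescence imaging of cellular ATP.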
HEK293 tox = kills HEK 293 cells | HEK 293 viability, ATP luminescence (CellTiter-Glo), 48-72 h | Potency, µM (top dose mostly 115 µM), for inactives: top-dose activity change, negative = cytotoxicity, hits mostly inhibitors | 6.6% of 94,000 active | AID 1345083; further: nearly all actives have a fitted effect of over 60% in size
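qHTS cytotoxicity; HEK 293, 250 cells/well; compound pinned; 48 or 72 hr, 37 degree Celsius, 5% CO2, 95% humidity; CellTiter-Glo, 10 min RT; luminescence (ATP).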
An asterisk follows results filed as active; i = inactive; ? = inconclusive; / = no result shown; [ ] = another dose, or the depositor's remark. Unless noted, the call rests on the fitted dose curve; in most records, active means well fitted curve in the direction sought with a large enough effect; inconclusive means small, poorly fitted or top-dose-only effect, or another doubt; inactive means no such curve, though single readings can be large; an effect the other way counts as inactive or inconclusive. On the % scale 0 is the no-effect control and ±100 the full control effect; potency means the concentration at half of the fitted maximal effect.

SMILES	GPT2 inhibitor	NPR1 antag	FLuc inh	3T3 cytotox	HEK293 tox
O=C(c1nnc(COc2ccc(OC(F)(F)F)cc2)n1-c1ccccc1)N1CCC[C@@H]1C(c1ccccc1)c1ccccc1	-4%	4%	i	4.5µM*	?
COc1ccc(NC(=O)O[C@@H]2C=C[C@H](c3c(C)nn(-c4ccc(F)cc4)c3C)C2)cc1	-3%[88.5 µM]	-30%[70.6 µM]	?	?	?
O=C(c1ccccc1)N1Cc2ccccc2CC2(CCCCN2CC2CCNC2)C1 (stereo unspecified)	1%	/	/	?	79µM*
CN(C)C(=O)Cc1c[nH]c2ncc(-c3cccnc3)cc12	-8%[88.5 µM]	-1%[70.6 µM]	i	25µM*	-29%[230 µM]
CC(C)Oc1ccc(C(=O)N2Cc3cnn(Cc4ccc(F)cc4)c3C2)cc1	3%[11.5 µM]	?	i	?	?
COc1ccccc1CN1CCNc2cc(-c3ccccc3)ncc2C1	-6%[88.5 µM]	-3%[70.6 µM]	?	?	?
COc1ccc(Nc2ccnc(N3CCN(C(=O)NC4CCCC4)CC3)n2)cc1	i	/	/	?	45µM*
COc1ccc(NC(=O)CN2C(=O)NC(c3ccc(Cl)cc3)C3=C2COC3=O)cc1Cl (stereo unspecified)	i	-21%	?	25µM*	?
O=C(NCc1ccc(F)cc1)c1cc2n(n1)CC(c1ccc3c(c1)OCO3)OC2 (stereo unspecified)	?	0%	i	?	?
Cc1ccc(C(CC(=O)N2CCCCC2)c2cn(C)c3ccccc23)cc1 (stereo unspecified)	-5%	-18%	i	?	50µM*
O=C(c1nnc(COc2ccc(F)c(F)c2)n1-c1ccccc1)N1CCC[C@@H]1c1cccc(F)c1	4%	-11%	i	10µM*	?
CN(C(=O)[C@@H]1C[C@@H](c2ccc(F)cc2)N([S+](=O)([O-])c2ccccc2)C1)c1ccccc1	-22%[88.5 µM]	-25%[70.6 µM]	i	35µM*	?
CCOc1ccc(C2Cn3nnc(-c4nc(-c5ccccc5)no4)c3CO2)cc1 (stereo unspecified)	i	-17%	8.9µM*	-2%	-4%
C#CCNC(=O)c1nc(-c2ccsc2)c2cnccn12	i	0%[70.6 µM]	i	-21%[138 µM]	100µM*
Cc1cccc(NC(=O)C2CC(=O)N(c3n[nH]c4cc(Br)ccc34)C2)c1C (stereo unspecified)	i	8%	i	3%	2%
O=C1CCC2(CCCN(c3nc4ccccc4s3)C2)CN1Cc1cccnc1 (stereo unspecified)	?	6%	i	2%	4%
CNC(=O)c1cc(-c2cnn(C)c2C)cc2c1OCCN2Cc1cccnc1	2%[88.5 µM]	1%[70.6 µM]	i	45µM*	-4%[172 µM]
CCN(C)C(=O)C(C)N1CCc2onc(-c3ccc(-c4ccccc4)cc3)c2C1 (stereo unspecified)	?	?	20µM*	?	?
COC[C@@H]1CN(C(=O)c2sc(C)nc2C)C[C@H]1c1ccccn1	3%	/	/	-13%	3%
Cn1cccc1C(=O)N1CC(Oc2cccc(-c3nc(-c4ccccc4)no3)c2)C1	i	-5%	?	?	45µM*
CCCn1cnc2c(NCc3ccccc3)nc(N[C@H](CC)CO)nc21	i	/	/	/	/
c1cc(-c2cc(-c3ccncc3)c3cncn3c2)c2cc[nH]c2c1	?	-28%[70.6 µM]	i	?	89µM*
COC(=O)c1ccc2c(c1)nc(NC(=O)c1ccccc1)n2CCCc1ccccc1	i	/	/	/	/
CNC(=O)Nc1cccn2nc(-c3ccccc3)nc12	?	-4%	40µM*	?	?
O=C(NCCc1ccccc1)c1nc2cccnc2n(CCc2ccccc2)c1=O	i	/	/	-1%	?
SMILES	GPT2 inhibitor	NPR1 antag	FLuc inh	3T3 cytotox	HEK293 tox
Cc1cccc(NC(=O)Nc2ccc(C)n(CC(=O)NCCN3CCCC3)c2=O)c1	i	0%	i	-13%	-2%
CCN1CCCC(c2nc3ccc(F)cc3c(=O)[nH]2)C1 (stereo unspecified)	i	-2%[70.6 µM]	i	-9%[138 µM]	-1%[172 µM]
COc1ccc(F)cc1-c1ccc(CN2CCCCC2C(=O)N2CCc3ccccc3C2)cc1 (stereo unspecified)	/	/	/	40µM*	32µM*
CCCNC(=O)c1cccc2c1CCN2S(=O)(=O)c1ccc(OC)cc1	?	?	i	-22%	?
CN1c2cc(C(=O)NC3CCCCC3)ccc2C(=O)N2CCCCCC21 (stereo unspecified)	2%	1%	i	-11%	?
Cc1ccc(C(=O)N2CCC3(CC2)CCN(Cc2cccs2)c2ccccc2O3)cc1	-16%	2%	i	?	?
COc1ccc(C(=O)N2CCC3(CC2)NCCc2c3[nH]c3ccccc23)cc1F	i	0%	i	?	13µM*
CS(=O)(=O)c1ccc(-c2cnc([C@@H]3COCCN3Cc3ccncc3)[nH]2)cc1	i	-2%[70.6 µM]	i	-1%[174 µM]	4%[172 µM]
CC(=O)N1CCC(N2CCOc3ccc(C(=O)NCc4ccc(C)cc4)cc3C2)CC1	1%	/	/	-14%	-6%
COc1ccc(CC(=O)NC2CCN(c3cc(-c4ccc(Cl)cc4)[nH]n3)C2)cc1 (stereo unspecified)	?	-30%	i	?	28µM*
O=C(NCc1ccc(F)cc1)c1ccc2nnc(C3CCOCC3)n2c1	/	/	/	-13%	-1%
CCCCNC(=O)CCc1cc2cc(OC)ccc2[nH]c1=O	2%	3%	i	-2%	6%
Oc1ccccc1CN1CCNc2cnc(-c3ccccc3)cc2C1	i	?	i	?	63µM*
O=C(NCCc1ccccn1)c1ccc(OC2CCNCC2)nc1	i	?	7.9µM*	?	?
COc1cccc(-c2cc(C(=O)NCc3cccc(C(F)(F)F)c3)c3cnn(C)c3n2)c1	/	/	/	?	25µM*
CN(Cc1cccc(CCN)c1)Cc1cccc2ncccc12	2%	-4%	i	?	45µM*
Cc1ccc(S(=O)(=O)N2CCC(Oc3ncccc3C(=O)N3CCOCC3)C2)cc1F (stereo unspecified)	i	-10%	i	-17%	-22%
